# According to PubChem BioAssay:
# Entries with a potency or affinity are not part of this list. Results filed as inconclusive are left out. Active and inactive are the calls of the source.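 Rule for the calls, unless noted: active = signal drop whose fitted half-maximal concentration is at most twice the top valid dose, in every test run; inconclusive = mixed calls across runs, poor fit, or flat 30 to 70% inhibition; inactive = wrong direction, flat within 30%, or potency beyond limit.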
# Columns and labels:
# [1] = target: Adenosylmethionine-8-amino-7-oxononanoate aminotransferase (Mycobacterium tuberculosis (strain ATCC 25618 / H37Rv)) (UniProt P9WQ81); test: inhibition of purified M. tuberculosis BioA – biochemical, plate reader, cherry-pick samples, dose response (AID 651683; call rule not given here); details: purified M. tuberculosis BioA enzyme; series mostly up to 10 µM
# Adenosylmethionine-8-amino-7-oxononanoate aminotransferase (Mycobacterium tuberculosis (strain ATCC 25618 / H37Rv)), sequence (P9WQ81 whole entry, looked up): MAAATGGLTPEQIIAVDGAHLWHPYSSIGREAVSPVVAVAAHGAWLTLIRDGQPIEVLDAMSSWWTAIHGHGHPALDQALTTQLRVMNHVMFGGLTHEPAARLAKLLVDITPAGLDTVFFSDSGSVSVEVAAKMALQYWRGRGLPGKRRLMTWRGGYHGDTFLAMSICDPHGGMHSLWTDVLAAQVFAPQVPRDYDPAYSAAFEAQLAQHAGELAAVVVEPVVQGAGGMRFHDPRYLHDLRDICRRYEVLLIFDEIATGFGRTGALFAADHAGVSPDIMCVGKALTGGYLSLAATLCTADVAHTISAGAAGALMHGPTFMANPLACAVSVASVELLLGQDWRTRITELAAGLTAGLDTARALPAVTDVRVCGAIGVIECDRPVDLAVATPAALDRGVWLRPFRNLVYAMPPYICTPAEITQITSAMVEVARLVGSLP
# [2] = cytotoxicity in PAX8-dependent RMG-1 cells, dose response, cell-based, cherry-pick (AID 687029); details: RMG-1 viability, CellTiterGlo ATP luminescence, 96 h; series mostly up to 35 µM;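 note: cells exposed to compound for 96 hours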
# [3] = cytotoxicity in IOSE-T80 ovarian epithelial cells, dose response, selectivity assay for PAX8 inhibitor project, cell-based, cherry-pick (AID 687032;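 active = fitted half-maximal concentration for viability loss no higher than twice the top valid dose, in every repeat run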;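 note: cells exposed to compound for 96 h before reading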); details: CellTiterGlo ATP luminescence, 96 h; series mostly up to 35 µM
# [4] = inhibitors of CMV-promoter luciferase reporter, dose response, counter-screen for Pax8 inhibitor project, cell-based, HEK293, luminescence, dry powder (AID 743020;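 active = signal-lowering compounds whose fitted half-maximal concentration is at or below twice the top tested dose in every run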;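 note: HEK293 cells stably expressing the CMV luciferase reporter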); details: SteadyGlo luminescence, 24 h; series mostly up to 35 µM
# [5] = HepG2 cell cytotoxicity, dose response, cytotoxicity control, cherry-picks, set 2 (AID 687002;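 active = a dose-response fit showing signal loss, with half-maximal concentration no higher than twice the top tested dose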); details: HepG2 viability, ATP luminescence (CellTiter-Glo), 48 h; series mostly up to 26 µM
# [6] = non-specific cell cytotoxicity, dose response, cytotoxicity control for PAX8 inhibitor project, plate reader, dry powder samples (AID 743021; call rule not given here); details: cell line, non-specific cytotoxicity counter-screen; series mostly up to 35 µM
# [7] = inducers of Cryptococcus neoformans cell lysis, dose response, AK release luminescence, cherry-picks (AID 687000;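 active = fitted dose curve reaches 40% lysis signal rise at or below the highest valid concentration tested for that sample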;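 note: luminescent detection of adenylate kinase leaking from lysed yeast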); details: C. neoformans lysis, adenylate kinase release luminescence, 4 h; series mostly up to 15 µM
smiles,measurement,setting,value
Cc1c(OC(C)C(=O)NCC2CCC(C(=O)O)CC2)ccc2c1oc(=O)c1ccccc12 (stereo unspecified),outcome,[1],inactive
CCn1nc(/C=C/c2ccccc2)nc2c(=O)n(C)c(=O)nc1-2,outcome,[2],inactive
O=c1[nH]c2ccccc2n1C1CCN(C(CCc2ccccc2)c2nnnn2Cc2ccccc2)CC1 (stereo unspecified),outcome,[2],inactive
same,outcome,[3],inactive
same,outcome,[4],inactive
O=c1[nH]c2ccccc2n1C1CCN(C(c2cc3ccccc3o2)c2nnnn2-c2ccc3c(c2)OCCO3)CC1 (stereo unspecified),outcome,[2],inactive
O=c1[nH]c2ccccc2n1C1CCN(C(c2ccccc2OC(F)(F)F)c2nnnn2-c2ccc3c(c2)OCCO3)CC1 (stereo unspecified),outcome,[2],inactive
CC[C@H](C)[C@@H]1NC(=O)CNC(=O)c2csc(n2)[C@H](C(C)(C)O)OC(=O)C(C)(C)[C@H](CCCC(C)(Cl)Cl)OC(=O)c2csc1n2,outcome,[5],inactive
same,outcome,[2],inactive
same,outcome,[3],inactive
same,outcome,[4],inactive
same,outcome,[6],inactive
CC(=O)OC1(C)CC(C)C(=O)C(C(O)CC2CC(=O)NC(=O)C2)C1 (stereo unspecified),outcome,[7],inactive
same,outcome,[5],inactive
N#CC1c2ccccc2-n2nncc2CN1Cc1cc(Cl)cc(Cl)c1 (stereo unspecified),outcome,[2],inactive
same,outcome,[3],inactive
same,outcome,[4],inactive
same,outcome,[6],inactive
COc1ccccc1-c1cc(C(F)(F)F)nc(S(=O)(=O)CCCC(=O)O)n1,outcome,[1],inactive
O=c1[nH]c2ccccc2n1C1CCN(C(c2cccc3ccccc23)c2nnnn2-c2ccc3c(c2)OCCO3)CC1 (stereo unspecified),outcome,[2],inactive
same,outcome,[3],inactive
same,outcome,[4],inactive
same,outcome,[6],inactive
O=c1[nH]c2ccccc2n1C1CCN(C(CCc2ccccc2)c2nnnn2-c2ccc3c(c2)OCCO3)CC1 (stereo unspecified),outcome,[2],inactive
C=C1C(C)C2C(Cc3ccccc3)NC(=O)C23OC(=O)/C=C/C(O)CCCC(C)C/C=C/C3C1O (stereo unspecified),outcome,[2],inactive
same,outcome,[3],inactive
